Laboratory results: PubChem BioAssay AID652257 (The Scripps Research Institute Molecular Screening Center, 2013)
About 4,800 (1.3%) of roughly 370,000 compounds were called active.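 How the source made its calls: active means inhibition above about 21% made by adding two undisclosed values (limit read from the data); inactive means the rest.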 Many of the other results were omitted from the sample, so actives are more common in it than they were.

These compounds were tested against Protein arginine N-methyltransferase 1 (Homo sapiens) (UniProt Q99873) (assay: PRMT1 methyltransferase inhibitors, primary screen, biochemical, fluorescence polarization (AID 652257)). Settings: recombinant PRMT1, activity-based probe fluorescence polarization; at 2.79 µM; stronger effect = higher value.
Sequence of Protein arginine N-methyltransferase 1 (Homo sapiens) (Q99873 whole entry, looked up): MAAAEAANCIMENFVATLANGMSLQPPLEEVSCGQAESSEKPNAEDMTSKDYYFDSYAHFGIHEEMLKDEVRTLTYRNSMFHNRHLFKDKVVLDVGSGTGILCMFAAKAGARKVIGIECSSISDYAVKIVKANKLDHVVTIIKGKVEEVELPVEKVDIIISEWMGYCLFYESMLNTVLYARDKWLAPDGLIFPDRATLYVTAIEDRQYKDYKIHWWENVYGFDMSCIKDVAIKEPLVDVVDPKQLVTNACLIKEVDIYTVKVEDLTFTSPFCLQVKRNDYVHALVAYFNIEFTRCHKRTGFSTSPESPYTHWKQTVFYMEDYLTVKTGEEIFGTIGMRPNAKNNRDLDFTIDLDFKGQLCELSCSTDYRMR
With `COc1ccc(Cn2ccc3ccc(-c4ccc5ccn(Cc6ccccc6C)c5c4)cc32)cc1` the inhibition was 5.02% (inactive).
`CCOc1ccc2[nH]c(=O)c(CN(Cc3nnnn3CCc3ccccc3)CC3CCCO3)cc2c1` (stereo unspecified) was tested, and the inhibition was -1.4% (inactive).
For `Cc1ccc(-n2c(N)c(C(=O)N3CCOCC3)sc2=S)c(C)c1`, the inhibition was 2.33% (inactive).
With `CN1C(=O)c2cccc3c(N)ccc(c23)C1=O` the inhibition was 183% (active).
For `Cc1cc(C)c(S(=O)(=O)NN=C2c3ccccc3[C@H]3Cc4csc[n+]4[C@@H]23)c(C)c1`, the inhibition was 52.5% (active).
With `COc1ccc(NC(=O)c2ccc(C#CC(C)(C)O)cc2)cc1` the inhibition was 25.5% (active).
For `CSc1ccccc1NC(=O)CN(C)CC(=O)Nc1ccc(Cl)cc1[N+](=O)[O-]`, the inhibition was -1.57% (inactive).
`O=C(Nc1cc(C(F)(F)F)ccc1Cl)c1cc2nc3c(c(C(F)(F)F)n2n1)CCCC3` was tested, and the inhibition was -0.92% (inactive).
With `O=C(NCc1cccnc1)c1cnc2ccccc2n1` the inhibition was -0.09% (inactive).
With `COc1ccccc1/C=C/C=N/n1c(-c2ccc(Cl)cc2Cl)n[nH]c1=S` the inhibition was 21.3% (active).
For `Cc1ccn(C(CC(=O)c2ccc(Br)cc2)C(=O)O)n1` (stereo unspecified), the inhibition was 23.6% (active).
In the case of `Nc1c(C(=O)c2cccs2)sc2nsc(SCCN3CCCCC3)c12`, the inhibition is reported as 25.1% (active).
`CCOc1ccc(C(=O)CCC(=O)NC2=NCCS2)cc1` was tested, and the inhibition was 0.3% (inactive).
In the case of `C=CCN1C(=O)[C@H](CC(=O)N2CCN(C(=O)OCC)CC2)[C@@]2(C(=O)OCC)CCCC=C12`, the inhibition is reported as 0.65% (inactive).
With `CN(C)C(=S)N=c1ssc(=S)n1Cc1ccco1` the inhibition was 27% (active).
For `CCCCC(=O)N[C@@H]1CC[C@@]23CCCN2C(=O)CCC[C@H]3[C@H]1C`, the inhibition was -1.5% (inactive).
With `COc1ccc(CCNC(=O)CSc2nc3c([nH]2)c(=O)n(C)c(=O)n3C)cc1` the inhibition was 1.93% (inactive).
For `CC(=O)N1CC(C)c2scc(C)[n+]2-c2ccccc21` (stereo unspecified), the inhibition was 53.9% (active).
`O=C(O)c1ccc(NN=CC2=C(N3CCOCC3)/C(=C/c3ccccc3)CC2)cc1` was tested, and the inhibition was 23.8% (active).
With `N#CCC(=O)N/N=C/c1ccc(SCC(=O)Nc2ccccc2)o1` the inhibition was 4.99% (inactive).
With `Cc1cccnc1NC(=O)Cn1c(=O)oc2ccccc21` the inhibition was 5.97% (inactive).
`Cc1ccccc1NC(=O)CSC1=NCCN1` was tested, and the inhibition was 9.55% (inactive).
In the case of `CC(=O)c1cc(-c2ccc3ccccc3c2)c(=O)n2c1CCC2`, the inhibition is reported as 0.08% (inactive).
`Oc1c(C=Nc2cccc3nsnc23)ccc2ccccc12` was tested, and the inhibition was 27.2% (active).
With `O=C(O)c1ccc(/C=C2\SC(=S)N(NC(=O)c3ccc(Br)cc3)C2=O)cc1` the inhibition was 30.2% (active).
For `COc1ccc(NC(=O)C(C)SCc2ccccc2)cc1` (stereo unspecified), the inhibition was 1.07% (inactive).
In the case of `CCNC(=O)CC1C(=O)N(c2ccc(F)cc2)C(=O)N1CCc1sccc1C` (stereo unspecified), the inhibition is reported as -2.07% (inactive).
With `COc1ccc(-n2c(SCC(=O)NC3CCCC3)nnc2-c2ccncc2)cc1` the inhibition was 4.19% (inactive).
In the case of `CN(Cc1ccc(F)cc1)C(=O)COc1ccc2ccccc2c1`, the inhibition is reported as 6.77% (inactive).
With `O=[N+]([O-])c1ccc(NC(=S)N2CCN(c3ccccn3)CC2)cc1` the inhibition was -0.91% (inactive).
For `O=C(OCC(=O)N1CCCCCC1)c1cccc(Cl)c1Cl`, the inhibition was -1.11% (inactive).
`Clc1ccc(-n2c(SC/C=C/c3ccccc3)nnc2-c2ccco2)cc1` was tested, and the inhibition was 2.59% (inactive).
In the case of `O=C(CCCCCN1C(=O)C2C3C=CC(C3)C2C1=O)Nc1ccccn1` (stereo unspecified), the inhibition is reported as -1.78% (inactive).
For `CCOc1ccc(N(C)Cc2cc(=O)oc3ccc(OC)cc23)cc1`, the inhibition was -2.23% (inactive).
In the case of `Cc1cc(NC(=O)C(C)SCC(=O)Nc2cccc(S(=O)(=O)N3CCCCCC3)c2)no1` (stereo unspecified), the inhibition is reported as 71.1% (active).
`Cc1cc(S(=O)(=O)NC2CCCC2)ccc1-n1cnnn1` was tested, and the inhibition was 3.87% (inactive).
`O=C(COC(=O)Cn1cnc2ccccc2c1=O)NCC12CC3CC(CC(C3)C1)C2` was tested, and the inhibition was -1.36% (inactive).
`CC(=O)N/C(=C\c1ccccc1)C(=O)OC(C)C(=O)N(C)c1ccccc1` (stereo unspecified) was tested, and the inhibition was -2.28% (inactive).
`c1ccc2c(c1)CSc1sccc1C2=C1CCNCC1` was tested, and the inhibition was -3.7% (inactive).
In the case of `COc1ccccc1CN(C)C(=O)C1(c2ccc(Cl)cc2)CC1`, the inhibition is reported as -2.06% (inactive).
In the case of `CCOC(=O)c1ccc(NC(=S)N2CCN(c3ccccn3)CC2)cc1`, the inhibition is reported as -2.24% (inactive).
With `CC(=O)NC1C(Oc2ccc(C=O)cc2)OC(COC(C)=O)C(OC(C)=O)C1OC(C)=O` (stereo unspecified) the inhibition was -2.72% (inactive).
With `COc1cccc2c1C(=O)c1c(O)c3c(c(O)c1C2=O)CC(O)(C(C)=NNC(=O)c1ccc(Cl)c(Cl)c1)CC3OC1CC(N)C(O)C(C)O1` (stereo unspecified) the inhibition was 179% (active).
`CN(CCOc1ccccc1)Cc1nc2cc(Cl)ccc2c(=O)[nH]1` was tested, and the inhibition was 2.3% (inactive).
With `CCOc1cnc(C(=O)NNC(=O)c2ccccc2Br)o1` the inhibition was 0.46% (inactive).
In the case of `O=C(Cc1ccc(-c2ccccc2)cc1)NC(c1ccccc1)c1ccccc1`, the inhibition is reported as 44.1% (active).
For `CCN(CC)C(=O)c1nc[nH]c1C(=O)N(C)Cc1ccccc1`, the inhibition was 0.76% (inactive).
For `O=C(Oc1ccccc1Cl)c1ccc(N2CCOCC2)c([N+](=O)[O-])c1`, the inhibition was -1.29% (inactive).
With `CC(C)CCC(=O)Nc1cc(S(=O)(=O)N2CCOCC2)ccc1N1CCCC1` the inhibition was -0.42% (inactive).
In the case of `CC(C)CNc1cccc2c1S(=O)(=O)N(Cc1cn(Cc3ccc(Cl)cc3)nn1)Cc1ccccc1O2`, the inhibition is reported as -5.99% (inactive).
`Cc1ccc(-n2c(SCC(=O)Nc3cccc4ccccc34)nnc2-c2ccccn2)cc1` was tested, and the inhibition was -1.87% (inactive).
With `COC(=O)[C@@]12C[C@@H](CC(=O)NCCCCc3ccccc3)C(=O)N(CCc3ccc(OC)c(OC)c3)C1=CCC(C)(C)C2` the inhibition was 3.69% (inactive).
For `Cc1c(NC(=O)CCCOc2ccccc2)cccc1[N+](=O)[O-]`, the inhibition was 2.67% (inactive).
With `O=C1CC(c2ccc3c(c2)OCO3)N=C2N(CC3CC3)C/C(=C/c3ccccc3)N12` (stereo unspecified) the inhibition was -0.31% (inactive).
In the case of `C[C@H](C(=O)N(C)c1ccccc1)[C@@H](O)c1ccc(Cl)cc1`, the inhibition is reported as -4.72% (inactive).
`Cc1cc(NS(=O)(=O)c2ccc(NC(=O)CSc3nnc(-c4ccc(C(C)(C)C)cc4)n3Cc3ccco3)cc2)nc(C)n1` was tested, and the inhibition was 3.17% (inactive).
For `CC1=C(C)CC2C(=O)N(c3cccc4ccccc34)C(=O)C2C1` (stereo unspecified), the inhibition was 42% (active).
With `CCc1c(O)nc(SCC(=O)Nc2ccccc2)n(C(C)CC)c1=O` (stereo unspecified) the inhibition was 17% (inactive).
In the case of `COC(=O)[C@]12C[C@H](CC(=O)N3CCOCC3)C(=O)N(Cc3ccc(Cl)cc3Cl)C1=C[C@H](C(C)C)O[C@@H]2C1CC1`, the inhibition is reported as 3.55% (inactive).
With `CCOC(=O)N1CCN(C(=O)CSc2nnc(-c3c[nH]c4ccccc34)n2CCOC)CC1` the inhibition was -1.98% (inactive).
For `OCCn1c(-c2ccccc2)csc1=Nc1ccccc1`, the inhibition was 63.9% (active).
With `CCOC(=O)C(NC(=O)CC(C)C)(Nc1sc2c(c1C(N)=O)CCCC2)C(F)(F)F` (stereo unspecified) the inhibition was 0.14% (inactive).
With `Cc1ccc(NCc2n[nH]c(=S)n2-c2ccccc2)cc1Cl` the inhibition was 15.4% (inactive).
With `CN(CC(=O)Nc1ccc(C(N)=O)cc1)S(=O)(=O)c1ccc2c(c1)OCCO2` the inhibition was -3.91% (inactive).
`COc1ccc(C)cc1NC(=S)N1CCOCC1` was tested, and the inhibition was -1.44% (inactive).
For `Cc1ccc(C(=O)NCC(=O)NC2CC2)cc1`, the inhibition was -3.08% (inactive).
In the case of `CSc1sc(C(=O)NC(=O)NCc2cccnc2)c(C)c1-c1ccon1`, the inhibition is reported as 1.09% (inactive).
With `Cc1ccc(Cn2cc(CN3[C@@H](C)COc4cc(Br)ccc4S3(=O)=O)nn2)cc1` the inhibition was 0.27% (inactive).
For `O=C1C(Cl)=C(Oc2ccccc2)C(=O)c2ccccc21`, the inhibition was 88.5% (active).
In the case of `Cc1cc(=O)[nH]c2nnnn12`, the inhibition is reported as -0.07% (inactive).
For `Cc1ccc(CN2CCCCC(NC(=O)C3CCCCC3)C2=O)cc1` (stereo unspecified), the inhibition was -3.29% (inactive).
In the case of `COc1ccc(CN2C(=O)N3Cc4cc(OC)ccc4C3CS2(=O)=O)cc1` (stereo unspecified), the inhibition is reported as 3.9% (inactive).
In the case of `CNC(=S)NNC(=O)c1ccc(N(C)C)cc1`, the inhibition is reported as -0.78% (inactive).
With `Cc1ccc(NC(=O)Cc2cccc(F)c2)c(S(=O)(=O)N2CCOCC2)c1` the inhibition was 0.91% (inactive).
For `C[C@@H](NC(=O)OC(C)(C)C)c1nnc(S(=O)(=O)Cc2ccccc2)o1`, the inhibition was 21.3% (active).
`COc1ccc(Cn2cc(CN3[C@@H](CC(C)C)COc4cc(Br)ccc4S3(=O)=O)nn2)cc1` was tested, and the inhibition was -4.17% (inactive).
With `S=c1[nH]nc(-c2ccco2)n1/N=C/c1ccc(Br)s1` the inhibition was 34.3% (active).
In the case of `N#Cc1ccc(OC[C@@H](O)CN2CCC(C(O)(c3ccccc3)c3ccccc3)CC2)c(F)c1`, the inhibition is reported as -0.03% (inactive).
In the case of `C=CCn1c2c(c3ccccc31)CCC2`, the inhibition is reported as 0.09% (inactive).
`O=C(NN1C(=O)C2C3C=CC(O3)C2C1=O)c1ccccc1` (stereo unspecified) was tested, and the inhibition was -3.32% (inactive).
With `Cc1cccc(N(CC(=O)N2CCCC2)S(C)(=O)=O)c1C` the inhibition was 0.79% (inactive).
With `CC(C)(C)C1C/C(=C/c2ccco2)C(=O)/C(=C/c2ccco2)C1` (stereo unspecified) the inhibition was 24.6% (active).
With `CCn1c2ccccc2c2cc(NC(=O)CSc3nnc(-c4ccccc4)n3-c3ccc(C)cc3)ccc21` the inhibition was -1.61% (inactive).
In the case of `O=C(CSc1nnc(COc2ccccc2)n1-c1ccc(Cl)cc1)Nc1ccc2c(c1)OCO2`, the inhibition is reported as 0.01% (inactive).
For `COc1cccc(CNC(=O)C2CCCN(c3nc4ccccc4o3)C2)c1OC` (stereo unspecified), the inhibition was -1.5% (inactive).
For `C=CCNC(=S)NNC(=O)COc1c(Cl)cc(Cl)cc1Cl`, the inhibition was 1.94% (inactive).
`Cc1cccc(C(=O)NC(=S)N2CCN(c3ccc([N+](=O)[O-])cc3)CC2)c1` was tested, and the inhibition was -2.54% (inactive).
`c1ccc(Cc2c(-c3ccco3)nc3c4ccccc4ccn23)cc1` was tested, and the inhibition was 26.2% (active).
In the case of `O=C(CCNC(=O)c1ccccc1)NN=Cc1ccc(Br)o1`, the inhibition is reported as 24.6% (active).
In the case of `CCOC(=O)[C@]12CCCCC/C=C\1N(Cc1ccc(OC)cc1)C(=O)[C@H]2CC(=O)N1CCOCC1`, the inhibition is reported as 0.54% (inactive).
For `O=C(c1c[nH]c2ccccc12)N1CCC(Oc2cccnc2)CC1`, the inhibition was -5.2% (inactive).
